Screen size: about 5,500 compounds; about 2,000 (36%) were called active. Not shown: some 18% with an inconclusive outcome. Rule as the data show it: active = normalized growth mostly below about 0.91 (no sharp cut-off); inconclusive = no clear call, values can overlap the other calls; inactive = mostly above about 0.92. This is one part of the list.
Experiment: chemical genetic growth profiling, strain panel (AID 1159580);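 also: tested at 20 µM; growth read once vehicle control cultures reached saturation at 30 °C; 1 = growth at the plate median or of vehicle wells; lower values mean less growth of the strain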
Settings: S. cerevisiae deletion strains, growth OD

Measured: normalized growth

CNC(=O)N(C)c1nnc(C(C)(C)C)s1
inactive: locus YAL013W, strain DEP1, hits give low values 1.01 | locus YAL021C, strain ccr4, hits give low values 0.935 | locus YAL026C, strain drs2, hits give low values 0.993 | locus YAL030W, strain snc1, hits give low values 1 | locus YBL061C, strain skt5, hits give low values 0.997 | locus YBR009C, strain hhf1, hits give low values 1.01 | locus YBR021W, strain FUR4, hits give low values 1.04 | locus YBR023C, strain chs3, hits give low values 0.994 | locus YBR171W, strain sec66, hits give low values 0.983 | locus YBR229C, strain ROT2, hits give low values 1.01 | locus YBR231C, strain swc5, hits give low values 1.02 | locus YBR279W, strain paf1, hits give low values 0.996 | locus YCL011C, strain gbp2, hits give low values 0.985 | locus YCL016C, strain dcc1, hits give low values 0.979 | locus YCL029C, strain bik1, hits give low values 1.01 | locus YCL069W, strain vba3, hits give low values 0.988 | locus YCR088W, strain abp1, hits give low values 0.988 | locus YDL005C, strain med2, hits give low values 0.982 | locus YDL035C, strain GPR1, hits give low values 1.02 | locus YDL040C, strain nat1, hits give low values 0.99 | locus YDL074C, strain BRE1, hits give low values 1.03 | locus YDL101C, strain DUN1, hits give low values 1.02 | locus YDL134C, strain PPH21, hits give low values 1.01 | locus YDL185W, strain tfp1, hits give low values 0.959 | locus YDL192W, strain arf1, hits give low values 1.01 | locus YDR001C, strain nth1, hits give low values 0.977 | locus YDR069C, strain doa4, hits give low values 0.988 | locus YDR101C, strain arx1, hits give low values 1.01 | locus YDR137W, strain rgp1, hits give low values 0.999 | locus YDR150W, strain NUM1, hits give low values 1.01 | locus YDR159W, strain sac3, hits give low values 1.03 | locus YDR162C, strain NBP2, hits give low values 1.01 | locus YDR195W, strain ref2 0.946 | locus YDR297W, strain sur2, hits give low values 1.02 | locus YDR318W, strain mcm21, hits give low values 1.02 | locus YDR334W, strain swr1, hits give low values 0.982 | locus YDR335W, strain msn5, hits give low values 0.995 | locus YDR388W, hits give low values 1.02 | locus YDR392W, strain spt3, hits give low values 1.02 | locus YDR502C, strain sam2, hits give low values 1.02 | locus YEL003W, strain gim4, hits give low values 0.989 | locus YEL037C, strain rad23, hits give low values 0.981 | locus YEL061C, strain CIN8 (second series), hits give low values 0.98 | locus YEL061C, strain CIN8, hits give low values 1.01 | locus YER015W, strain faa2, hits give low values 0.99 | locus YER016W, strain bim1, hits give low values 0.987 | locus YER110C, hits give low values 1.01 | locus YER111C, strain swi4, hits give low values 1 | locus YER155C, strain BEM2 (second series), hits give low values 1.02 | locus YER155C, strain BEM2, hits give low values 1.01 | locus YER167W, strain BCK2, hits give low values 1.02 | locus YFR010W, strain ubp6, hits give low values 0.969 | locus YGL078C, strain dbp3, hits give low values 1.01 | locus YGL086W, strain mad1, hits give low values 1.01 | locus YGL167C, strain pmr1, hits give low values 0.976 | locus YGL173C, strain kem1, hits give low values 1 | locus YGL227W, strain vid30, hits give low values 1 | locus YGL240W, strain doc1, hits give low values 1.03 | locus YGL248W, strain PDE1, hits give low values 1.01 | locus YGL253W, strain hxk2, hits give low values 0.991 | locus YGR078C, strain PAC10, hits give low values 1.02 | locus YGR135W, strain pre9, hits give low values 1.02 | locus YGR229C, strain SMI1, hits give low values 1.04 | locus YGR252W, strain gcn5, hits give low values 1.05 | locus YHR013C, strain ard1, hits give low values 0.972 | locus YHR027C, strain rpn1, hits give low values 0.993 | locus YHR030C, strain SLT2, hits give low values 1.01 | locus YHR079C, strain IRE1 (second series), hits give low values 1.03 | locus YHR094C, strain hxt1, hits give low values 1.01 | locus YHR129C, strain ARP1, hits give low values 0.998 | locus YHR142W, strain chs7, hits give low values 0.979 | locus YHR200W, strain rpn10, hits give low values 1.02 | locus YIL066C, strain RNR3, hits give low values 1.02 | locus YIL073C, strain SPO22, hits give low values 1.07 | locus YIL125W, strain kgd1, hits give low values 1.02 | locus YIR030C, strain dcg1, hits give low values 1.02 | locus YJL092W, strain hpr5, hits give low values 0.976 | locus YJL095W, strain BCK1 (second series), hits give low values 0.993 | locus YJL095W, strain BCK1, hits give low values 1.01 | locus YJL115W, strain asf1, hits give low values 0.973 | locus YJL129C, strain trk1, hits give low values 0.999 | locus YJL134W, strain LCB3, hits give low values 1.02 | locus YJL154C, strain vps35, hits give low values 0.976 | locus YJL164C, strain tpk1, hits give low values 0.998 | locus YJL166W, strain qcr8, hits give low values 1.02 | locus YJL168C, strain set2, hits give low values 1.02 | locus YJL187C, strain SWE1 (second series), hits give low values 1.01 | locus YJR043C, strain POL32, hits give low values 1.03

Reference: PubChem BioAssay AID1159580 (chemical genetic matrix, 2015)
